Compounds without any hit were thinned out: in the full panel of roughly 79,000, 15% have a hit. Activity calls are given as the source filed them. No stated cut-off is given here; in the data, active means growth inhibition above about 70%; inactive means the rest.
How the values were obtained:
[1] = NCI Yeast Anticancer Drug Screen. Data for the rad52 strain (AID 147);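 further: 0% = growth of vehicle-treated control cultures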; settings: S. cerevisiae rad52 mutant growth inhibition, active compounds read high
Method in brief: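 Yeast strain carrying a DNA damage repair alteration was exposed to test compounds. Growth inhibition was measured relative to vehicle-treated controls.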

[2] = NCI Yeast Anticancer Drug Screen. Data for the wt1 strain (AID 149);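 further: 0% = growth of vehicle-treated wt1 cultures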; settings: S. cerevisiae wt1 strain (SPY 50644) growth inhibition, active compounds read high
Method in brief: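 Vehicle-normalised growth inhibition; strain wt1; compound exposure.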

[3] = NCI Yeast Anticancer Drug Screen. Data for the rad50EPP+ strain (AID 151);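 further: 0% = growth of vehicle-treated control cultures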; settings: S. cerevisiae rad50 mutant strain, active compounds read high
Method in brief: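 Yeast strain carrying rad50 alteration (rad50EPP+) exposed to compounds; growth inhibition measured relative to vehicle-treated controls.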

[4] = NCI Yeast Anticancer Drug Screen. Data for the mgt1 strain (AID 153); settings: S. cerevisiae mgt1 mutant growth inhibition, active compounds read high
Method in brief: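 Yeast mgt1 strain (DNA repair/cell-cycle alteration panel) exposed to compounds; growth inhibition measured relative to vehicle-treated controls.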

[5] = NCI Yeast Anticancer Drug Screen. Data for the rad50 strain (AID 155);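 further: 0% = growth of vehicle-only cultures of the same strain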; settings: S. cerevisiae rad50 strain growth inhibition, active compounds read high
Method in brief: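 A DNA repair-deficient yeast mutant serves as the test organism; compound-induced growth inhibition is calculated against vehicle-treated cells.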

[6] = NCI Yeast Anticancer Drug Screen. Data for the mec2-1 strain (AID 157); settings: S. cerevisiae mec2-1 strain, active compounds read high
Method in brief: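 mec2-1 yeast strain, carrying an alteration in DNA damage repair or cell cycle control, was exposed to compounds; growth inhibition was measured relative to vehicle-treated controls.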

[7] = NCI Yeast Anticancer Drug Screen. Data for the rad14 strain (AID 159);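 further: 0% = growth of vehicle-treated control cultures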; settings: S. cerevisiae rad14 strain growth inhibition, active compounds read high
Method in brief: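 Vehicle-treated cultures served as the baseline for growth inhibition of a DNA repair-mutant yeast strain exposed to each compound.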

[8] = NCI Yeast Anticancer Drug Screen. Data for the sgs1 mgt1 strain (AID 161);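 further: 0% = growth of cultures given vehicle only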; settings: S. cerevisiae sgs1 mgt1 strain, active compounds read high
Method in brief: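 Compounds are added to genetically altered yeast, and growth is compared with cultures given vehicle alone to give percent inhibition.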

[9] = NCI Yeast Anticancer Drug Screen. Data for the CLN2oe strain (AID 163);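 further: 0% = growth of vehicle-only control cultures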; settings: S. cerevisiae CLN2oe strain, active compounds read high
Method in brief: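 Yeast cells carrying a defined cell-cycle control alteration were exposed to test compounds. Growth inhibition was scored against vehicle-treated control cultures.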

[10] = NCI Yeast Anticancer Drug Screen. Data for the cln2 rad14 strain (AID 165);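 further: 0% = growth equal to vehicle treated cultures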; settings: S. cerevisiae cln2 rad14 strain, active compounds read high
Method in brief: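 Yeast carrying cln2 and rad14 alterations (cell cycle control and DNA damage repair) were exposed to compounds. Growth inhibition was measured against vehicle-treated controls.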

[11] = NCI Yeast Anticancer Drug Screen. Data for the bub3 strain (AID 167); settings: S. cerevisiae bub3 mutant strain, active compounds read high
Method in brief: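 Inhibition values come from growth of compound-treated mutant yeast normalised to vehicle-treated controls.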

[12] = NCI Yeast Anticancer Drug Screen. Data for the wt2 strain (AID 169);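 further: 0% = growth of vehicle-treated yeast cultures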; settings: S. cerevisiae wt2 strain growth inhibition, active compounds read high
Method in brief: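 Yeast cells were exposed to test compounds, and growth inhibition was measured relative to vehicle-treated controls.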

[13] = NCI Yeast Anticancer Drug Screen. Data for the mlh1 strain (AID 171);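 further: 0% = growth of vehicle-treated control cultures of the same strain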; settings: S. cerevisiae mlh1 strain growth inhibition, active compounds read high
Method in brief: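 Yeast carrying a defined genetic alteration in DNA damage repair or cell cycle control were exposed to test compounds. Growth inhibition was measured relative to vehicle-treated controls.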

[14] = NCI Yeast Anticancer Drug Screen. Data for the sgs1 strain (AID 173);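 further: 0% = growth of vehicle-only control cultures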; settings: S. cerevisiae sgs1 mutant, active compounds read high
Method in brief: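 Yeast mutant strains carrying defined defects in DNA damage repair or cell cycle control were exposed to test compounds. Growth inhibition was scored against vehicle-treated controls.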

[15] = NCI Yeast Anticancer Drug Screen. Data for the mlh1 rad18 strain (AID 175); settings: S. cerevisiae mlh1 rad18 strain growth inhibition, active compounds read high
Method in brief: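 Growth inhibition of the yeast strain was measured after compound exposure and expressed relative to vehicle-treated controls. The strain carries defined defects in DNA damage repair.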

[16] = NCI Yeast Anticancer Drug Screen. Data for the rad18 strain (AID 177); settings: S. cerevisiae rad18 mutant growth inhibition, active compounds read high
Method in brief: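 Yeast carrying a defined DNA damage repair alteration were exposed to compounds. Growth inhibition was expressed relative to vehicle-treated controls.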

[17] = at 5.0 µM (retest, dose inferred, filed as 0.5)
[18] = at 50.0 µM (retest, dose inferred, filed as 5.0)

Measured: growth inhibition

Cc1cc2nc3ccccc3n2c2ccccc12
inactive: [1]; at 1.2 µM -33% | [1]; at 3.7 µM -33% | [1]; at 11.0 µM -56% | [1]; at 33.0 µM -11% | [1]; at 100.0 µM 41% | [2]; at 1.2 µM -53% | [2]; at 3.7 µM -48% | [2]; at 11.0 µM -39% | [2]; at 33.0 µM -31% | [2]; at 100.0 µM -8% | [3]; at 1.2 µM -49% | [3]; at 3.7 µM -24% | [3]; at 11.0 µM -21% | [3]; at 33.0 µM 28% | [3]; at 100.0 µM 63% | [4]; at 1.2 µM -25% | [4]; at 3.7 µM 4% | [4]; at 11.0 µM 6% | [4]; at 33.0 µM 37% | [4]; at 100.0 µM 61% | [5]; at 1.2 µM 2% | [5]; at 3.7 µM -7% | [5]; [17] 0% | [5]; at 11.0 µM 5% | [5]; at 33.0 µM 64% | [5]; at 50.0 µM 41% | [6]; at 1.2 µM -45% | [6]; at 3.7 µM -45% | [6]; [17] -11% | [6]; at 11.0 µM -41% | [6]; at 33.0 µM -30% | [6]; [18] 39% | [6]; at 50.0 µM 56.1% | [6]; at 100.0 µM 8% | [7]; at 1.2 µM -21% | [7]; at 3.7 µM -37% | [7]; at 11.0 µM -36% | [7]; at 33.0 µM -23% | [7]; at 100.0 µM 35% | [8]; [17] -10% | [8]; [18] 29% | [8]; at 50.0 µM 66.7% | [9]; at 1.2 µM -32% | [9]; at 3.7 µM -24% | [9]; at 11.0 µM -30% | [9]; at 33.0 µM -7% | [9]; at 100.0 µM 37% | [10]; [17] 2% | [10]; [18] 60% | [10]; at 50.0 µM 52.6% | [11]; at 1.2 µM -15% | [11]; at 3.7 µM -7% | [11]; [17] 5% | [11]; at 11.0 µM -6% | [11]; at 33.0 µM 5% | [11]; [18] 50% | [11]; at 50.0 µM 69% | [11]; at 100.0 µM 44% | [12]; at 1.2 µM -57% | [12]; at 3.7 µM -45% | [12]; at 11.0 µM -51% | [12]; at 33.0 µM -23% | [12]; at 100.0 µM 45% | [13]; at 1.2 µM -33% | [13]; at 3.7 µM -27% | [13]; at 11.0 µM -7% | [13]; at 33.0 µM 53% | [14]; at 1.2 µM -43% | [14]; at 3.7 µM -35% | [14]; at 11.0 µM -40% | [14]; at 33.0 µM -29% | [14]; at 100.0 µM -13% | [15]; [17] 6% | [15]; at 50.0 µM 65.9% | [16]; at 1.2 µM -24% | [16]; at 3.7 µM -23% | [16]; at 11.0 µM -10% | [16]; at 33.0 µM -8% | [16]; at 100.0 µM 29%
active: [5]; [18] 86% | [5]; at 100.0 µM 91% | [13]; at 100.0 µM 80% | [15]; [18] 78%

O=C(NCCCCN1CC2CCCC2C1)C(C1CCCCC1)C1CCCCC1 (stereo unspecified)
active: [1]; at 33.0 µM 76% | [1]; at 100.0 µM 98% | [2]; at 33.0 µM 75% | [2]; at 100.0 µM 97% | [4]; at 33.0 µM 94% | [4]; at 100.0 µM 98% | [5]; at 33.0 µM 85% | [5]; [18] 94% | [5]; at 100.0 µM 79% | [6]; at 33.0 µM 86% | [6]; [18] 93% | [6]; at 100.0 µM 98% | [7]; at 33.0 µM 97% | [7]; at 100.0 µM 99% | [8]; [18] 90% | [8]; at 50.0 µM 76.7% | [9]; at 33.0 µM 87% | [9]; at 100.0 µM 98% | [10]; [18] 96% | [11]; [17] 94% | [11]; at 33.0 µM 90% | [11]; [18] 99% | [11]; at 100.0 µM 98% | [12]; at 33.0 µM 93% | [12]; at 100.0 µM 98% | [13]; at 33.0 µM 91% | [13]; at 100.0 µM 99% | [14]; at 33.0 µM 94% | [14]; at 100.0 µM 98% | [15]; [18] 96% | [15]; at 50.0 µM 73% | [16]; at 33.0 µM 90% | [16]; at 100.0 µM 98%
inactive: [1]; at 1.2 µM 11% | [1]; at 3.7 µM 12% | [1]; at 11.0 µM 35% | [2]; at 1.2 µM 3% | [2]; at 3.7 µM 6% | [2]; at 11.0 µM 14% | [3]; at 1.2 µM 0% | [3]; at 3.7 µM 1% | [3]; at 11.0 µM 2% | [3]; at 33.0 µM 3% | [3]; at 100.0 µM -3% | [4]; at 1.2 µM 4% | [4]; at 3.7 µM 5% | [4]; at 11.0 µM 40% | [5]; at 1.2 µM 7% | [5]; at 3.7 µM 4% | [5]; [17] 35% | [5]; at 11.0 µM 34% | [5]; at 50.0 µM 67.2% | [6]; at 1.2 µM 13% | [6]; at 3.7 µM 15% | [6]; [17] 17% | [6]; at 11.0 µM 39% | [6]; at 50.0 µM 5.4% | [7]; at 1.2 µM 9% | [7]; at 3.7 µM 12% | [7]; at 11.0 µM 52% | [8]; [17] 23% | [9]; at 1.2 µM 11% | [9]; at 3.7 µM 13% | [9]; at 11.0 µM 32% | [10]; [17] 22% | [10]; at 50.0 µM 43.9% | [11]; at 1.2 µM 10% | [11]; at 3.7 µM 11% | [11]; at 11.0 µM 42% | [11]; at 50.0 µM 61.5% | [12]; at 1.2 µM 2% | [12]; at 3.7 µM 5% | [12]; at 11.0 µM 25% | [13]; at 1.2 µM 7% | [13]; at 3.7 µM 5% | [13]; at 11.0 µM 25% | [14]; at 1.2 µM 9% | [14]; at 3.7 µM 11% | [14]; at 11.0 µM 34% | [15]; [17] 16% | [16]; at 1.2 µM 16% | [16]; at 3.7 µM 23% | [16]; at 11.0 µM 49%
